“And” between values parts separate entries of the source, which are not always exact repeats. Equal entries are not always repeated. Results filed as inconclusive are left out. The source made the active and inactive calls. Unless noted, calls follow the shape of the full dose curve.

In experiment [1] the target is Androgen receptor (Homo sapiens) (UniProt P10275). The experiment in a line: qHTS assay for small molecule antagonists of androgen receptor signaling (AID 588516; active = well fitted curve in the direction sought with a large enough effect in the signal ratio, with a control signal flat, not every such curve was filed as active; the % refers to the signal ratio; also: % is scaled to controls: 0 for no effect and ±100 for the full control effect). In outline:
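AR-UAS-bla-GripTite HEK 293 cells (2000/well, 5 h at 37 C) received compound titrations, then R1881 at 10 nM final; after 16 h at 37 C, CCF4 dye 2 h RT, beta-lactamase fluorescence read; IC50 from Hill fits.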

Experiment [2] deals with Bile acid receptor (Homo sapiens) (UniProt Q96RI1). The experiment in a line: qHTS assay for small molecule antagonists of farnesoid X receptor signaling (AID 588526). Also: % is scaled to controls: 0 for no effect and ±100 for the full control effect. In outline: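 Concentration-response titrations were fitted to the Hill equation for half-maximal inhibition and maximal response, with data normalised to 50 uM chenodeoxycholic acid and DMSO control wells. Cells: FXR-UAS-bla HEK293T, dialyzed FBS.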
Sequence of Bile acid receptor (Homo sapiens) (Q96RI1 whole entry, looked up): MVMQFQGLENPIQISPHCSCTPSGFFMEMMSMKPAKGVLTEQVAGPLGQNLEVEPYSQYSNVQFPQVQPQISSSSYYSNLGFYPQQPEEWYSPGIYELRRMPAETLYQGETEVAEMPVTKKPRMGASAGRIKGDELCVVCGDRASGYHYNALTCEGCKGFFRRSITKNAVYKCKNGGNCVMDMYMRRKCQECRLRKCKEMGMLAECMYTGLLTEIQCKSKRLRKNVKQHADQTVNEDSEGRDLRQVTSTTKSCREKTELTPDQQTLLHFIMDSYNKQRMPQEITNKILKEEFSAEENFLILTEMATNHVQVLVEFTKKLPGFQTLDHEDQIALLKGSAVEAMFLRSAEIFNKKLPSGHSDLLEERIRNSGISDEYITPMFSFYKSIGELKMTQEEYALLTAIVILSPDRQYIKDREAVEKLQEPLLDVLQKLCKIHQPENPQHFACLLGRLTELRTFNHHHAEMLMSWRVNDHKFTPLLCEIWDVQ

Experiment [3] deals with Glucocorticoid receptor (Homo sapiens) (UniProt P04150). Description: qHTS assay for small molecule agonists of glucocorticoid receptor signaling (AID 588532; active = well fitted curve in the direction sought with a large enough effect in the signal ratio, with a control signal flat; the % refers to the signal ratio;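 also: 100% = dexamethasone at 0.1 µM and 0% = DMSO only wells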). The note with it: HeLa MMTV-bla, beta-lactamase ratio, agonist, 18 h; stronger effect = higher value; percent of dexamethasone control, DMSO zero. The procedure, abridged:
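Titration series, up to 92 uM, applied to GRE-bla HeLa cells for 18 h at 37 C. Detection by CCF4 FRET substrate after 2 h at RT.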

Experiment [4] has the same target. Description: qHTS assay for small molecule antagonists of glucocorticoid receptor signaling (AID 588533; active = well fitted inhibition curve with a large enough effect in the signal ratio, with a control signal flat, not every such curve was filed as active; the % refers to the signal ratio;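 also: cells stimulated with 2 nM dexamethasone as agonist; % is scaled to controls: 0 for no effect and ±100 for the full control effect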). The procedure, abridged:
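Antagonist-mode qHTS: compound titrations added to GRE-bla HeLa cells, then dexamethasone 2 nM final; 18 h, 37 C. CCF4 FRET fluorescence normalized to dexamethasone and DMSO; IC50 from Hill fit.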

The target in experiment [5] is Peroxisome proliferator-activated receptor gamma (Homo sapiens) (UniProt P37231). The experiment in a line: qHTS assay for small molecule agonists of peroxisome proliferator-activated receptor gamma signaling (AID 588536; active = well fitted curve in the direction sought with a large enough effect in the signal ratio, with a control signal flat, not every such curve was filed as active; the % refers to the signal ratio;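 also: 0% = DMSO basal wells and 100% = rosiglitazone at 2 µM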). In outline:
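Beta-lactamase reporter read-out: CCF4 fluorescence (ex 405, em 460/530 nm) after 2 h at RT. HEK293 GeneBLAzer cells were treated for 16 h at 37 C. Hill fits gave EC50 and efficacy versus 2 uM rosiglitazone (100%) and DMSO (0%).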

The target in experiment [6] is Vitamin D3 receptor (Homo sapiens) (UniProt P11473). The experiment in a line: qHTS assay for small molecule antagonists of vitamin D receptor signaling (AID 588541).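 Also: receptor activated by calcitriol during compound treatment; series mostly up to about 77 µM; % is scaled to controls: 0 for no effect and ±100 for the full control effect.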 In outline: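 VDR-UAS-bla HEK293T cells (2000/well, 2% charcoal-stripped FBS) were treated with titrated compounds plus 1-alpha,25-dihydroxyvitamin D3 (50 nM or 3 nM final) for 16 h at 37 C. CCF4 beta-lactamase fluorescence was read; Hill fits gave IC50.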

For experiment [7] the target is unchanged. Description: qHTS assay for small molecule agonists of vitamin D receptor signaling (AID 588543).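 Also: 0% = DMSO basal and 100% = reference agonist control.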 The procedure, abridged: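 GeneBLAzer VDR-UAS-bla HEK293T cells in 2% charcoal-stripped FBS medium were dosed with compound titrations for 16 h at 37 °C; CCF4 β-lactamase readout (405 nm ex, 460/530 nm em). EC50 and efficacy from Hill fits, normalized to 50 nM calcitriol (100%) and DMSO (0%).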

Experiment [8] in a line: qHTS assay for small molecule agonists of retinoid X receptor alpha signaling (AID 588544).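 As to activation: 0% = DMSO basal wells and 100% = reference agonist.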 The note with it: HEK293T RXRa-UAS-bla, beta-lactamase reporter, 18 h; 530 nm emission.
Experiment [9] has as its target Retinoic acid receptor RXR-alpha (Homo sapiens) (UniProt P19793). The experiment is described as above.
Experiment [10] deals with Thyroid hormone receptor beta (Homo sapiens) (UniProt P10828). The experiment in a line: qHTS assay for small molecule agonists of thyroid hormone receptor beta signaling (AID 588545). In outline: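 In this cell-based screen, titrated compounds act on HEK 293 cells held in medium with 2% charcoal/dextran FBS, NEAA and pyruvate for 18 hrs at 37 C. Responses are expressed relative to T3 (10 nM) as 100% and basal DMSO as 0%.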

Experiment [11] can be described thus: qHTS assay for small molecule antagonists of retinoid X receptor alpha signaling (AID 588546; active = well fitted inhibition curve with a large enough effect in the signal ratio, with a control signal flat, not every such curve was filed as active; the % refers to the signal ratio). The note with it: HEK293T RXRa-UAS-bla, beta-lactamase ratio, antagonist mode; measured here: W530 green channel, cytotoxicity proxy. The procedure, abridged: (§1)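 Beta-lactamase reporter inhibition, read as CCF4 fluorescence ratio (ex 405, em 460/530 nm) after 2 h at RT. HEK293T UAS-bla cells, 2500/well, were stimulated with 9-cis-RA at 500 or 100 nM final alongside test compound for 18 h at 37 C.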

The target in experiment [12] is Retinoic acid receptor RXR-alpha (Homo sapiens) (UniProt P19793). Described as above. The conditions noted are these: HEK293T RXRa-UAS-bla, beta-lactamase ratio, antagonist mode. The procedure, abridged: as §1
Sequence of Retinoic acid receptor RXR-alpha (Homo sapiens) (P19793 whole entry, looked up): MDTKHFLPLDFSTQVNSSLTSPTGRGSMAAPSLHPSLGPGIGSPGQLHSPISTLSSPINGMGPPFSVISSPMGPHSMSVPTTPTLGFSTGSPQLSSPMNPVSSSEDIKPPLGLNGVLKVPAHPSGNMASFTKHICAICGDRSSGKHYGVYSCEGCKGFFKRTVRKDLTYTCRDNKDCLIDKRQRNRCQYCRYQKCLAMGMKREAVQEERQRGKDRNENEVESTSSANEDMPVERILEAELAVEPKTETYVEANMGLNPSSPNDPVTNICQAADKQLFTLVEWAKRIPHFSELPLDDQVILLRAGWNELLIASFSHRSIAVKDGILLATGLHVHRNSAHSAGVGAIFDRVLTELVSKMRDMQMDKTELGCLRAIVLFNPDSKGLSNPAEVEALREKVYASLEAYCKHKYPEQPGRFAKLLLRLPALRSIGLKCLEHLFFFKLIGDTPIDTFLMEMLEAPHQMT
Experiment [13] has as its target Thyroid hormone receptor beta (Homo sapiens) (UniProt P10828). The experiment in a line: qHTS assay for small molecule antagonists of thyroid hormone receptor beta signaling (AID 588547; active = well fitted inhibition curve with a large enough effect in the signal ratio, with a control signal flat, not every such curve was filed as active; the % refers to the signal ratio). The note with it: TR-UAS-bla HEK293, beta-lactamase ratio, antagonist mode, 18 h. In outline: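 TR-UAS-bla GripTite HEK293 cells in 2% charcoal/dextran FBS medium were preincubated 4 h at 37 C, given compound (0.59 nM to 92 uM) plus 0.4 nM T3 (final) for 18 h, then CCF4 for 2 h at RT; Hill fit gave IC50.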

Experiment [14] deals with Voltage-gated inwardly rectifying potassium channel KCNH2 (Homo sapiens) (UniProt Q12809). Description: qHTS Assay for Small Molecule Inhibitors of the Human hERG Channel Activity (AID 588834; active = well fitted inhibition curve with a large enough effect;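 also: top concentration of the series differs between compounds; % is scaled to controls: 0 for no effect and ±100 for the full control effect; lower thallium flux fluorescence means stronger hERG block; nearly all actives have a fitted effect of over 50% in size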). In outline:
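In hERG-transduced U2OS cells, dye-loaded for 1 hr at room temperature in dark, test compounds incubated 10 min at 37 °C before thallium stimulation. AC50 values derived by Hill modelling of concentration-response.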

The nature of experiment [15]: qHTS assay for small molecule activators of the p53 signaling pathway (AID 651743; active = well fitted activation curve with a large enough effect in the signal ratio, not every such curve was filed as active; the % refers to the signal ratio; also: series mostly up to about 92 µM; % of control where 0% means no effect). The conditions noted are these: HCT-116 p53RE-bla, beta-lactamase FRET ratio, 16 h; stronger effect = higher value. The procedure, abridged:
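Here HCT-116 cells with an integrated p53-responsive beta-lactamase gene were incubated with compounds (16 hours, 37 C) after a 5-hour plating period; beta-lactamase activity was detected as fluorescence intensity via B/G FRET substrate.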

The nature of experiment [16]: qHTS assay for small molecule activators of the nuclear factor-kappa B (NF-kB) signaling pathway (AID 651749; active = well fitted activation curve with a large enough effect in the signal ratio; the % refers to the signal ratio; also: series mostly up to about 77 µM; % of control where 0% means no effect). The note with it: NF-kB-bla ME-180 cells, beta-lactamase FRET ratio, 16 h; stronger effect = higher value. In outline: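 Beta-lactamase reporter expression, controlled by NF-kB response elements in ME-180 cells, was quantified fluorometrically via FRET disruption; cells at 2,000/well had been incubated with 23 nL test compound for 16 hr.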

The nature of experiment [17]: qHTS assay for small molecule antagonists of peroxisome proliferator-activated receptor delta signaling (AID 588535; active = well fitted inhibition curve with a large enough effect in the signal ratio, with a control signal flat, not every such curve was filed as active; the % refers to the signal ratio;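 as to max response: cells co-treated with a PPAR-delta agonist as stimulator during compound exposure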). The conditions noted are these: HEK293T PPARd-UAS-bla, beta-lactamase FRET ratio, 18 h; 460 nm channel. The procedure, abridged:
(§2)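 Compounds tested in titration on PPAR-delta-UAS-bla HEK293T cells grown in charcoal/dextran-stripped serum (2%); beta-lactamase activity read via CCF4 emission at 460 and 530 nm.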

Experiment [18] addresses Peroxisome proliferator-activated receptor delta (Homo sapiens) (UniProt Q03181). The experiment is described as above. The procedure, abridged: as §2
The nature of experiment [19]: qHTS assay for small molecule agonists of the antioxidant response element (ARE) signaling pathway (AID 651741; active = well fitted activation curve with a large enough effect in the signal ratio; the % refers to the signal ratio; also: % of control where 0% means no effect). The procedure, abridged: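 Beta-lactamase reporter expression driven by the antioxidant response element in HepG2 cells was detected by fluorescence with LiveBLAzer B/G FRET substrate (2 h, room temperature) following 16 h compound treatment at 37 C.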
Experiment [20] deals with Peroxisome proliferator-activated receptor gamma (Homo sapiens) (UniProt P37231). The experiment in a line: qHTS assay for small molecule antagonists of peroxisome proliferator-activated receptor gamma signaling (AID 588537; active = well fitted inhibition curve with a large enough effect in the signal ratio, with a control signal flat, not every such curve was filed as active; the % refers to the signal ratio;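 also: reporter cells co-stimulated with 50 nM rosiglitazone agonist during compound treatment; % of control where 0% means no effect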). In outline:
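HEK293 cells, PPAR-gamma-UAS-bla, 3000/well. Pre-incubation 6-6.5 h, 37 C. Compound titration with rosiglitazone 50 nM final, 16 h. CCF4 dye, 2 h RT, dual-emission fluorescence.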

Sequence of Androgen receptor (Homo sapiens) (P10275 whole entry, looked up): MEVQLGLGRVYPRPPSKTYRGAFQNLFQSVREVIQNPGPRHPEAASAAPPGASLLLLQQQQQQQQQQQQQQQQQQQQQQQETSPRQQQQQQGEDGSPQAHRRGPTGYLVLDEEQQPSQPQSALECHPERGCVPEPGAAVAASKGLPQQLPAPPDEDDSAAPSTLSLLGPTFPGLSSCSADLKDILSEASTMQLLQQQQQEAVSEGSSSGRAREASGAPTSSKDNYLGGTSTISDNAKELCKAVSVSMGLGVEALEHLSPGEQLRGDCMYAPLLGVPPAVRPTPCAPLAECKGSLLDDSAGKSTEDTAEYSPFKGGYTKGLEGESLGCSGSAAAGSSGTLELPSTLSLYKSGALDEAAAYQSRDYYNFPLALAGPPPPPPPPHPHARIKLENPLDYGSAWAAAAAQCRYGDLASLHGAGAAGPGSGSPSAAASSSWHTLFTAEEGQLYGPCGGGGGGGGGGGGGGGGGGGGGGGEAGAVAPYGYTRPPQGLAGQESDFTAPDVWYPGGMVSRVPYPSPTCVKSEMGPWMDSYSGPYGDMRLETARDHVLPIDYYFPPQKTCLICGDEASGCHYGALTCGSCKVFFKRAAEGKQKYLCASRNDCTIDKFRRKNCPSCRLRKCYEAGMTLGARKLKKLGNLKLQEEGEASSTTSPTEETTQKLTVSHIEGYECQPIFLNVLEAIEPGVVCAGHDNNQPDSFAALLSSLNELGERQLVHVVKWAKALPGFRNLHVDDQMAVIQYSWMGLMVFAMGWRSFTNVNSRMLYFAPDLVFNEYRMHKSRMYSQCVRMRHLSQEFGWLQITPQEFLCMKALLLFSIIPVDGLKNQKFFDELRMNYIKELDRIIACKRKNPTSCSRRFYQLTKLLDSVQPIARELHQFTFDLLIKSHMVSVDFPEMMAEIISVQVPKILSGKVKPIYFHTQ
Sequence of Peroxisome proliferator-activated receptor delta (Homo sapiens) (Q03181 whole entry, looked up): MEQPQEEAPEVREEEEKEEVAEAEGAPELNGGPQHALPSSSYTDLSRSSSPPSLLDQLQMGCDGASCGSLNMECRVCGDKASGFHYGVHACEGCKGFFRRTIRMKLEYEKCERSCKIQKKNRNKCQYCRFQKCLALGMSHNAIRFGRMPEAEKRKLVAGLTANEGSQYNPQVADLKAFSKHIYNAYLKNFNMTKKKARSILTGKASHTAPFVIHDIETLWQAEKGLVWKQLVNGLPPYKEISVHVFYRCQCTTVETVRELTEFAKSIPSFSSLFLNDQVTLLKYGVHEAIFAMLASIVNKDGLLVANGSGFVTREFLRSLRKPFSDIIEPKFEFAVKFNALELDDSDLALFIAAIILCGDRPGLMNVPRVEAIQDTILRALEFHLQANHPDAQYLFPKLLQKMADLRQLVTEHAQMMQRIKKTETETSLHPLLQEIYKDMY
Sequence of Glucocorticoid receptor (Homo sapiens) (P04150 whole entry, looked up): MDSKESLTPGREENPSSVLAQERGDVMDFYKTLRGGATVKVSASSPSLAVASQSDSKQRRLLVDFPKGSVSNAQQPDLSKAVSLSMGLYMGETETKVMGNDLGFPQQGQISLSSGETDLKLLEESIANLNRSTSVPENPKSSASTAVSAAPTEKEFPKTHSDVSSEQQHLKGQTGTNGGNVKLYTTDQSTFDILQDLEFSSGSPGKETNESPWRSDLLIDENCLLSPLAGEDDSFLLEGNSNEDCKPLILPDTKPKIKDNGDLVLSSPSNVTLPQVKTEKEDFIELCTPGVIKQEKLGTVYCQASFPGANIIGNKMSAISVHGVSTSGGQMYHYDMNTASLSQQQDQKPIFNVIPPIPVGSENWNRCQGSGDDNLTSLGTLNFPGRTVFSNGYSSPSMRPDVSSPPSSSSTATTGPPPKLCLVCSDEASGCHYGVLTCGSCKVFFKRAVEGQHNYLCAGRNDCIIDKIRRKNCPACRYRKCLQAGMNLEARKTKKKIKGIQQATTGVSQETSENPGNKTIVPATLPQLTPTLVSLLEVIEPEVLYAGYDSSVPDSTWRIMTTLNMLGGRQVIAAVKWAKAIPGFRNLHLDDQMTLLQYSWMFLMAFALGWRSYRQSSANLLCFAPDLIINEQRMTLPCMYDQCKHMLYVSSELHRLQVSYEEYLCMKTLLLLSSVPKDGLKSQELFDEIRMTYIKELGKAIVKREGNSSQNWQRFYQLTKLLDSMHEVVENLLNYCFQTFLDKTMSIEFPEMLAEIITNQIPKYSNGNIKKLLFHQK
Sequence of Voltage-gated inwardly rectifying potassium channel KCNH2 (Homo sapiens) (Q12809 whole entry, looked up): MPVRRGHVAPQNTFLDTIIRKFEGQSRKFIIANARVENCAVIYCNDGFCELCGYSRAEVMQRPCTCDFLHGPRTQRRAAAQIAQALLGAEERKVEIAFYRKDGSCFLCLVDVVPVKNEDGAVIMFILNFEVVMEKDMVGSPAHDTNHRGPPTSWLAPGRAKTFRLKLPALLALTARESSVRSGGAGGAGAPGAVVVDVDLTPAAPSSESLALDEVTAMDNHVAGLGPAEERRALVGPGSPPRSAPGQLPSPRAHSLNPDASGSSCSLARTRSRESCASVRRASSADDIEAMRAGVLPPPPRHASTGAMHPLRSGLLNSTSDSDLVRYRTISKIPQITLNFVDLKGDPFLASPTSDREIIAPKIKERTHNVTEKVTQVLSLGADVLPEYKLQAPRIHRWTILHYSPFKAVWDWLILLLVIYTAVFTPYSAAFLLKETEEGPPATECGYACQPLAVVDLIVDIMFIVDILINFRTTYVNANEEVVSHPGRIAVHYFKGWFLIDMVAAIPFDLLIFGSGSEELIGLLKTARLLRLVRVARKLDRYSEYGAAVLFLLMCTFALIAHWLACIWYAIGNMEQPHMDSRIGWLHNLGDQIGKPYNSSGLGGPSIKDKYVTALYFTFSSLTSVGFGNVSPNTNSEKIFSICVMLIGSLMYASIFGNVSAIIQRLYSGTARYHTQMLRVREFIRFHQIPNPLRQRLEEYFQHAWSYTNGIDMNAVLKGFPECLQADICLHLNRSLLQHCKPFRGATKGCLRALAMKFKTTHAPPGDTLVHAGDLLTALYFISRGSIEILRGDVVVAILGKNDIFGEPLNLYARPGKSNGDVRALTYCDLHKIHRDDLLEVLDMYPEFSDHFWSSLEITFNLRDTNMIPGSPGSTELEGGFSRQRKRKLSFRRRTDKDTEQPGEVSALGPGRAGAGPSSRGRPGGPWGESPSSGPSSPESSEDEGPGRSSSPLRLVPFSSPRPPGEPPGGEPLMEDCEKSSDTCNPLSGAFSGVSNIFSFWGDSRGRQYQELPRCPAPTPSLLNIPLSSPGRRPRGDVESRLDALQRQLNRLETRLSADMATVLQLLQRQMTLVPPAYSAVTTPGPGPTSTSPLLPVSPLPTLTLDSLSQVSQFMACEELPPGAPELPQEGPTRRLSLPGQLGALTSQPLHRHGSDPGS
Sequence of Peroxisome proliferator-activated receptor gamma (Homo sapiens) (P37231 whole entry, looked up): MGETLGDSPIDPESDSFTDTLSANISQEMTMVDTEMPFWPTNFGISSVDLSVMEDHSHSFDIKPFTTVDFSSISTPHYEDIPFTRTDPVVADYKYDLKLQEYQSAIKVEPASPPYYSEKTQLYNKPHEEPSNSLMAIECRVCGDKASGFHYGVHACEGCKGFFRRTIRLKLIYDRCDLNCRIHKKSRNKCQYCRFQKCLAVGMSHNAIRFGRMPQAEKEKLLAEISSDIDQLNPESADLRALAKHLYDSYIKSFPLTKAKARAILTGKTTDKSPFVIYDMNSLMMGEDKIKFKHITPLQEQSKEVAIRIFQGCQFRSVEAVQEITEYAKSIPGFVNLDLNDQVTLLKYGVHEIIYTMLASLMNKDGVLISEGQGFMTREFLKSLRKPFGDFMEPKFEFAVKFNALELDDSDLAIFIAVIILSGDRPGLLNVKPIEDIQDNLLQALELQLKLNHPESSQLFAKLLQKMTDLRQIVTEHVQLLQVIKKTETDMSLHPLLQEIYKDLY

In the case of `CCOc1cc(OCC)c(C(C)=O)cc1OCC`, the call in [1], in [2], in experiment [4], in experiment [5], in [6] and in experiment [7] was inactive. For the same compound, the compound was called inactive in experiment [9] and in experiment [10]. Moreover, the activation in experiment [3] is -0.956% (inactive); in experiment [15], -3.93% (inactive); in experiment [16] it was 2.04% (inactive). For the same compound, the max response is 4.48% in experiment [8], 1.94% in [11] and 7.64% (inactive) in [12]. Further, the activity change % (negative = inhibition) in experiment [13] was -7.72% (inactive). In addition, the Potency result in experiment [14] is “inactive”.

Take `Nc1cc(S(=O)(=O)O)ccc1O`: the result in [1], in experiment [4], in experiment [5], in experiment [6], in experiment [7] and in experiment [10] was inactive. Besides, the activation is -0.152% (inactive) in [3] and -1.55% (inactive) in experiment [15]. Also, the max response in [17] is 15.9%; in experiment [8], 6.72%; in experiment [11] it was 0.685%; in experiment [12], 10% (inactive). Also, the Potency result in experiment [18], in experiment [14] and in experiment [19] was “inactive” each time. Further, the activity change % (negative = inhibition) in experiment [13] is 6.95% (inactive).

For `Cc1ccc(C#N)cc1`, the outcome in experiment [2], in experiment [4], in experiment [5], in experiment [20], in experiment [6] and in [7] was inactive. In addition, the compound was called inactive in experiment [9] and in experiment [10]. The activation in [3] was -8.98% (inactive); in experiment [16], 0.0681% (inactive). Further, the max response in experiment [17] is -7.41%; in experiment [8], 3.27%; in experiment [11], -3.82%; in experiment [12], 0.597% (inactive). Moreover, the Potency entry in experiment [18] and in experiment [14] was “inactive” throughout. Besides, the activity change % (negative = inhibition) in [13] was 4.16% (inactive).

With `CC(=O)CC(C)C`, the compound was classed as inactive in experiment [1], in experiment [2], in experiment [4], in [5], in [6] and in experiment [7]. For the same compound, the compound was classed as inactive in experiment [9] and in experiment [10]. Also, the figures for the activation in [3], in experiment [15] and in experiment [16] were 21.2% (inactive), -2.45% (inactive) and 0.24% (inactive), respectively. Moreover, the max response in experiment [17] is 19.2%; in [8], -6.71%; in [11] it was -1.65%; in experiment [12], 12.3% (inactive). Besides, the activity change % (negative = inhibition) in experiment [13] is -3.32% (inactive). Besides, in experiment [19], the Potency result is “inactive”.

In the case of `Clc1ccc(Cl)c(Cl)c1Cl`, the result in experiment [2], in experiment [4], in experiment [5], in experiment [20], in [6] and in [7] was inactive. Moreover, the compound was classed as inactive in experiment [9] and in [10]. In addition, the activation was 16% (inactive) and -12% (inactive) in experiment [3]; -4.49% (inactive) and 4.59% (inactive) in experiment [15]; 0.56% (inactive) and -0.536% (inactive) in experiment [16]. Further, the max response in experiment [17] was 9.65% and -40.7%; in experiment [8], -17% and 0.458%; in experiment [11], 6.74% and -2.64%; in experiment [12] it was 10.9% (inactive) and -11.3% (inactive). For the same compound, the Potency result in experiment [18], in [14] and in experiment [19] was “inactive” each time. In experiment [13], the activity change % (negative = inhibition) was 26.9% (inactive).

For the compound `FB(F)F`, the outcome in experiment [2], in [4], in experiment [5], in experiment [6], in [7] and in experiment [9] was inactive. In experiment [10], the outcome was inactive. The activation in [3] was 3.97% (inactive); in [16], 5.29% (inactive). The max response in experiment [17] was 9.97%; in experiment [8], -9.29%; in [11], 16.6%; in experiment [12], -6.25% (inactive). Moreover, the Potency result in experiment [18], in experiment [14] and in [19] was “inactive” each time. The activity change % (negative = inhibition) in [13] was 15.2% (inactive).

For the compound `O=C(O)CCSSCCC(=O)O`, the compound was called inactive in [1], in experiment [4], in experiment [5], in experiment [6], in experiment [7] and in experiment [9]. The call in [10] was inactive. The results for the max response in experiment [17], in [8] and in experiment [11] were 29.9%, 1.51% and -12%, respectively. The Potency result in experiment [18], in [14] and in experiment [19] was “inactive” throughout. Further, the activity change % (negative = inhibition) in [13] was -3.23% (inactive). Besides, in experiment [16], the activation was -1.14% (inactive).

Values taken from PubChem BioAssay (NCATS).
